Assay results from PubChem BioAssay AID1508623 (National Center for Advancing Translational Sciences (NCATS), 2021).
The campaign covered roughly 48,000 compounds. About 450 (0.94%) were called active. Entries that show only a call come without a potency. Roughly 19% stayed inconclusive and do not appear here. Many of the other results were omitted from the sample, so actives are more common in it than they were. Unmarked numbers belong to inactive results. Calls come from the whole dose curve; as a rule, active = well fitted inhibition curve with a large enough effect; inconclusive = small, poorly fitted or top-dose-only effect; inactive = no such curve, though single readings can be large or run the other way.

Assay: Primary qHTS for Identification of Small Molecule Inhibitors of Huntingtin Promoter Activity; note: nearly all actives have a fitted effect of over 50% in size
Conditions: HEK293 HTT promoter firefly luciferase reporter (activity 0% = vehicle and -100% = no light), 24 h; series mostly up to 57.5 µM
Text: Assay Provider: Russell L. Margolis M.D.
Department Neurology, Johns Hopkins University School of Medicine, Baltimore, MD
Huntington's Disease (HD) is a neurodegenerative disorder caused by a CAG repeat expansion in exon 1 of huntingtin (HTT). While there are currently no disease-modifying treatments for HD, recent efforts have focused on development of nucleotide-based therapeutics to lower HTT expression. As an alternative to siRNA or oligonucleotide methods, we hypothesized that suppression of HTT expression might be accomplished by small molecules that either (1) directly decrease HTT expression by suppressing HTT promoter activity or (2) indirectly decrease HTT expression by increasing the promoter activity of HTT-AS, the gene antisense to HTT that appears to inhibit expression of HTT.
We developed and employed a high throughput screen for modifiers of HTT and HTT-AS promoter activity using luminescent reporter HEK293 cells; of the 52,041 compounds tested, we identified 898 replicable hits. We used a rigorous stepwise approach to assess compound toxicity and the capacity of the compounds to specifically lower huntingtin protein in 5 different cell lines, including HEK293 cells, HD lymphoblastoid cells, mouse primary neurons, HD iPSCs differentiated into cortical-like neurons, and HD hESCs. We found no compounds which were able to lower huntingtin without lowering cell viability in all assays, though the potential efficacy of a few compounds at non-toxic doses could not be excluded.
SEQUENCE No. (1, 2, 3, etc.); […] (e.g., Cells, Incubation, Reagent, etc.); VALUE and DESCRIPTION.
1; Reagent; 4 uL; 2,500 Hek293 luciferase reporter cells per wells
3; Compound; 23 nL; Control inhibitor / compound library
5; Reagent; 2.5 uL; Firefly Luc reagent; Dual-Glo Luciferase Reporter Assay System (Promega)
6; Time; 10 min; room temperature incubation
7; Detection; Luminescence; FLuc
NOTES (numbers refer to sequence above)
1; High-throughput screening, measuring luminescence from a Hek293 luciferase reporter, was performed in 1,536 well white-walled tissue-culture treated plates. 2,500 cells were plated in 4 µL of Opti-MEM per well using a Multidrop Combi Reagent Dispenser (ThermoFisher).
2; Assay plates were cultured for 24 hours.
3; Control inhibitor (PTC124; final concentration of 50 uM) and compound library (at final concentrations of 460 nM - 57.5 uM) were added to the assay plate using the Kalypsis Pintool Robotic System equipped with 1536 pinheads.
4; Cells were then incubated for 24 hours at 37 degrees C prior to luminescence measurements.
5; In all cases, luminescence was measured using the Dual-Glo Luciferase Reporter Assay System (Promega) following the manufacturer's instructions.
6; Room temperature incubation.
7; Luminescence signal was obtained using the PerkinElmer ViewLux plate reader. Results were normalized to vehicle control (0% activity) and zero RLU (-100% activity).
Potency is the fitted concentration of half-maximal effect.

SMILES	Potency	activity change, negative = inhibition
CCc1cccc(NC(=O)CN(C)S(=O)(=O)c2ccc3[nH]c4c(c3c2)CCCC4)c1	inactive	–
Cc1cccc(CSc2nc3ccncc3n2Cc2ccc(C(=O)O)cc2)c1	inactive	–
CCOC(=O)c1ccc(NC(=O)c2csc3c2CCCCC3)cc1	inactive	–
CC(C)(C)OC(=O)N1CCC(c2c(C(=O)NCc3ccccn3)cnn2-c2ccc(F)cc2)CC1	inactive	–
Cc1ccc(NC(=O)CSc2nc3c([nH]c4ccccc43)c(=O)n2-c2ccccc2)c(C)c1	inactive	–
CCCN(CCC)CCNC(=O)Cn1cnc2sc(C)c(S(=O)(=O)N3CCC(C)CC3)c2c1=O	inactive	–
Cc1ccccc1-c1nc(CS(=O)(=O)CC(=O)NC(C)c2ccccc2)c(C)o1 (configuration not stated)	inactive	–
Cc1c(C(=O)Nc2cccc(Cl)c2)oc2ccc(S(=O)(=O)N3CCOCC3)cc12	inactive	–
C[C@@H](NC(=O)c1ncnc(N)c1Cl)c1ncc(C(=O)Nc2cc(C(F)(F)F)c(Cl)cn2)s1	inactive	–
COc1ccccc1Cc1nc2ccccc2nc1SCC(=O)N1CCCc2ccccc21	inactive	–
O=C(/C=C/c1ccccc1)N1CCN(Cc2cc(=O)n3nc(-c4ccccc4F)sc3n2)CC1	inactive	–
CCOC(=O)c1c(C)oc2nc(C)nc(Nc3ccc(CC)cc3)c12	inactive	–
COc1ccc(NC(=O)c2ccco2)cc1NC(=O)COc1ccc(C)c(C)c1	inactive	–
CCOc1ccc(S(=O)(=O)c2cn(Cc3ccc(OC)cc3)c3ccc(F)cc3c2=O)cc1	inactive	–
CCN(CC)c1ccc(NC(=O)CN2CCN(CC(=O)Nc3ccc(Cl)cc3)CC2)cc1	inactive	–
COc1cccc(-n2c(=O)c3c(C)c(C(=O)N(C)C)sc3n(Cc3cccc(C)c3)c2=O)c1	inactive	–
CCOc1ccc2nc(N3CCCC(C(=O)Nc4cc(C)ccc4C)C3)sc2c1 (configuration not stated)	inactive	–
COc1ccc(Br)cc1C1CC(=O)Nc2c1c(C)nn2-c1nc(C)cc(C)n1 (configuration not stated)	inactive	–
CCN1CCN(CCCNC(=O)c2cnn(-c3ccc(C)cc3C)c2C2CCN(C(=O)OC(C)(C)C)CC2)CC1	inactive	–
COc1cc(C(=O)NCC(c2ccc(Cl)cc2)N2CCOCC2)cc(OC)c1OC (configuration not stated)	inactive	–
CCOC(=O)c1ccccc1NC(=O)CCc1c(C)nc2c(c1C)c(=O)n(C)c(=O)n2C	inactive	–
CC1CN(C(=O)N2CCC(C(=O)NCc3cccs3)CC2)c2ccccc2O1 (configuration not stated)	inactive	–
CC(C)NC(=O)C1CCC(Cn2c(=O)c3sccc3n(Cc3ccc(F)cc3)c2=O)CC1 (configuration not stated)	inactive	–

SMILES	Potency	activity change, negative = inhibition
CC(=O)N1CCCc2cc(S(=O)(=O)N3CCC(C(=O)NC4CCCCC4)CC3)ccc21	inactive	–
CCOc1ccccc1N(CC)C(=O)Nc1cn(C)c(=O)c2ccccc12	inactive	–
Cc1ccc2nc(COc3cccc(NC(=O)c4cccc(Cl)c4)c3)cc(=O)n2c1	inactive	–
COC(=O)c1scc(-c2ccc(C)cc2)c1S(=O)(=O)Nc1cc(Cl)c(OC)cc1OC	inactive	–
Cc1ccc(Cl)cc1N1CCN(C(=O)CN2C(=O)COc3ccc(S(=O)(=O)N4CCOCC4)cc32)CC1	inactive	–
Cc1cccc(N2CCN(C(=O)COCc3cc(-c4ccc5c(c4)OCO5)on3)CC2)c1C	inactive	–
COc1ccccc1CNC(=O)C(=O)NCC(c1cccs1)S(=O)(=O)c1cccs1 (configuration not stated)	inactive	–
Cc1oc(-c2ccccc2F)nc1CN1CCC(C(=O)NCCc2ccc(Cl)cc2)CC1	inactive	–
Cc1ccc2nc(-c3ccc(C)c(NC(=O)Cc4ccccc4)c3)oc2c1	12.6 µM (active)	–
Cc1c(C(=O)N(C)C)sc2c1c(=O)n(-c1ccc(F)cc1)c(=O)n2CC(=O)N(C)c1ccccc1	inactive	–
CCCOc1cccc(C(=O)Nc2cccc(NC(=O)c3ccc(C(C)(C)C)cc3)c2)c1	inactive	–
CCCNC(=O)c1ccc2c(c1)ncn2-c1ccc(C)cc1C	inactive	–
O=C(Nc1ccc2nc(SCC(=O)N3CCc4ccccc43)sc2c1)c1ccccc1F	inactive	–
O=C(c1cccc(Cl)c1)N1CCN(CCc2ccncc2)CC1	inactive	–
Cc1cc(C)cc(NC(=O)CSc2oc(-c3ccccc3)nc2S(=O)(=O)c2ccc(Cl)cc2)c1	inactive	–
COc1cccc(NC(=O)Cn2c(=O)cc(C)c3c(C)nn(-c4cccc(F)c4)c32)c1	inactive	–
CC(C)c1ccc(NC(=O)C2CCN(c3nc(-c4ccc(C(C)C)cc4)no3)CC2)cc1	0.0891 µM (active)	–
COc1ccc(-c2noc(CSc3nc(C)cc(=O)[nH]3)n2)cc1OC	inactive	–
COc1cc(NS(=O)(=O)c2cccs2)cc(OC)c1	inactive	–
Cc1ccc(Cl)cc1N(C)C(=O)Cn1nc(Cc2cccnc2)c2ccccc2c1=O	inactive	–
CC(=O)Nc1cccc(NC(=O)CSc2cn(CC(=O)N3CCCC3)c3ccccc23)c1	inactive	–
COc1cccc(C(=O)c2sc3nc(-c4ccccc4)cc(C(F)(F)F)c3c2N)c1	inactive	–
CCOc1ccc(NC(=O)C(CC(C)C)N2Cc3ccccc3C2=O)cc1 (configuration not stated)	inactive	–

SMILES	Potency	activity change, negative = inhibition
Cc1c(NC(=O)Nc2ccc(F)c(Cl)c2)c(=O)n(-c2ccccc2)n1C	inactive	–
CCc1ccc(NC(=O)CN2CCSc3ccc(S(=O)(=O)N4CCCC4)cc32)cc1	31.6 µM (active)	–
CCc1nn(CCCC(=O)NC(C)c2ccccc2)c(=O)c2cc3occc3n12 (configuration not stated)	inactive	–
COc1ccc(OC)c(-n2nnc3c(sc4nc(C)c(Br)c(C)c43)c2=O)c1	inactive	–
COc1cccc(Cn2c(SCc3ccc(C(=O)N4CCCCC4)cc3)nc3ccncc32)c1	12.6 µM (active)	–
COc1ccc(N2CCN(C(=O)c3cn(C)c4ccc(S(=O)(=O)N5CCOCC5)cc4c3=O)CC2)cc1	–	-18.7% [at 11.5 µM]
CCc1nn(CC(=O)N2CCN(c3cccc(C(F)(F)F)c3)CC2)c(=O)c2cc3occc3n12	inactive	–
COc1ccc(-c2cc(-c3nc(-c4cc(OC)c(OC)c(OC)c4)no3)[nH]n2)c(OC)c1	inactive	–
Cc1ccc(-c2nn(CCC(=O)Nc3ccc(OC(F)(F)F)cc3)c(=O)c3ccccc23)cc1	inactive	–
CC1CN(C(=O)N2CCC(C(=O)NCc3ccco3)CC2)c2cc(Cl)ccc2O1 (configuration not stated)	inactive	–
CCc1ccc(NC(=O)N2CCN(C(=O)c3nsc4ccccc34)CC2)cc1	inactive	–
Cc1cc(C)c(/C=C/c2onc(C)c2S(=O)(=O)N2CCC(C(=O)Nc3ccc(Cl)cc3C)CC2)c(C)c1	inactive	–
Cn1c(=O)n(Cc2c(F)cccc2Cl)c(=O)c2c1nc1n2CCN1c1ccc(F)cc1	inactive	–
COc1ccc(-c2cccc(NS(=O)(=O)c3cc(C)c(OC)c(C)c3C)c2)nn1	11.2 µM (active)	–
COc1ccc(NC(=O)c2ccco2)cc1NC(=O)c1ccc(C#N)cc1F	inactive	–
CCn1cc(C(=O)NCCc2ccccc2)c(=O)c2cc(S(=O)(=O)N3CCCCCC3)ccc21	inactive	–
Cn1c(=O)c2c(SCC(=O)N3CCc4ccccc43)nc(-c3ccc(Cl)cc3)nc2n(C)c1=O	inactive	–
COc1ccc(C(=O)NCC(c2ccc(N(C)C)cc2)N2CCc3ccccc32)c(OC)c1 (configuration not stated)	inactive	–
CCc1ccc(NC(=O)CN2C(=O)CCSc3ccc(S(=O)(=O)N4CCCC4)cc32)cc1	inactive	–
COc1c(Cl)cc(Cl)cc1C(=O)Nc1cccc2cccnc12	inactive	–
O=C(c1ccc2c(c1)N(Cc1ccccc1)C(=O)c1ccccc1S2(=O)=O)N1CCCC1	inactive	–
COCCCNC(=O)CN1C(=O)CSc2ccc(S(=O)(=O)N3CCOCC3)cc21	inactive	–
COc1ccc(NC(=O)c2ccc3oc(=O)c(S(=O)(=O)c4ccc(F)cc4)cc3c2)c(OC)c1	11.2 µM (active)	–

SMILES	Potency	activity change, negative = inhibition
CCc1ccccc1NC(=O)c1ccc2nc(CCc3ccccc3)oc2c1	inactive	–
Cc1ccc(NC(=O)c2cc(S(=O)(=O)NCCC3=CCCCC3)ccc2F)cc1C	28.2 µM (active)	–
O=C(Cn1c(=O)nc(-c2ccccc2)c2cc(Cl)ccc21)NCc1ccc(Cl)cc1	inactive	–
O=C(Cn1c(-c2cccs2)cc2ccccc21)NCCc1ccc(Cl)cc1	inactive	–
Cc1ccc(NC(=O)c2oc3ccc(S(=O)(=O)N4CCCCC4)cc3c2C)cc1Cl	inactive	–
Cc1ccc(CCNC(=O)Cn2c(-c3cccs3)cc3cc(F)ccc32)cc1	inactive	–
CN(C(=O)CN1C(=O)CCSc2ccc(S(=O)(=O)N3CCCC3)cc21)c1ccccc1	inactive	–
CN1C(=O)C[C@H](C(=O)N[C@@H](Cc2cnc[nH]2)C(=O)N2CCC[C@@H]2C(N)=O)NC1=O	inactive	–
CCOC(=O)c1cccc(NS(=O)(=O)c2cc(-c3cnc(C)o3)ccc2OC)c1	inactive	–
COc1ccc(OC)c2sc(N3CCN(C(=O)C4COc5ccccc5O4)CC3)nc12 (configuration not stated)	inactive	–
COc1ccc(-c2cc(NCc3ccc(F)cc3)n3cnnc3n2)cc1	inactive	–
Cc1ccc2nc(CNC(=O)c3ccccc3)[nH]c2c1	inactive	–
COc1cccc(-c2n[nH]c3c2C(c2cccc(O)c2)N(C)C3=O)c1 (configuration not stated)	inactive	–
Cc1ccc(Cl)cc1N1CCN(S(=O)(=O)c2cc3[nH]c(=O)c(=O)[nH]c3cc2C)CC1	inactive	–
Cc1oc2ncnc(N3CCOCC3)c2c1C(=O)NCCc1ccccc1	inactive	–
CCOC(=O)C1CCN(C(c2ccc(F)cc2)c2sc3nc(-c4ccco4)nn3c2O)CC1 (configuration not stated)	inactive	–
COC(=O)c1sccc1S(=O)(=O)N(CC(=O)Nc1ccc(C)c(F)c1)c1ccc(C)c(C)c1	inactive	–
CCc1nn(CC(=O)NCC(C)c2ccccc2)c(=O)c2cc3occc3n12 (configuration not stated)	inactive	–
CCN(CC)S(=O)(=O)c1ccc2c(c1)N(CC(=O)NCC(C)c1ccccc1)C(=O)CO2 (configuration not stated)	inactive	–
CCC(=O)Nc1c(C(=O)N2CCN(c3ccc(F)cc3)CC2)oc2ccccc12	inactive	–
COc1ccc(Cn2ccn(Cc3cccc(OC)c3)c(=O)c2=O)cc1	inactive	–
CCOC(=O)c1ccc(NC(=O)C2CC(=O)N(c3ccc(C(C)C)cc3)C2)cc1 (configuration not stated)	inactive	–
Cc1ccc(-c2noc(CSc3nnc(-c4ccc(Cl)cc4)n3C)n2)cc1	inactive	–
